Assay results taken from PubChem BioAssay AID1159580 (chemical genetic matrix, 2015).
The whole screen tested about 5,500 compounds, of which about 2,000 (36%) were called active. Roughly 18% stayed inconclusive and do not appear here. Rule as the data show it: active = normalized growth mostly below about 0.91 (no sharp cut-off); inconclusive = no clear call, values can overlap the other calls; inactive = mostly above about 0.92. Some of the results follow.

Test: chemical genetic growth profiling, strain panel (AID 1159580);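 also: tested at 20 µM; growth read once vehicle control cultures reached saturation at 30 °C; 1 = growth at the plate median or of vehicle wells; lower values mean less growth of the strain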
Conditions: S. cerevisiae deletion strains, growth OD

Measured: normalized growth

NC1=C(c2ccccc2)C(=O)NC1=O
inactive: locus YAL013W, strain DEP1, hits give low values 1.01 | locus YBR229C, strain ROT2, hits give low values 1.05 | locus YCL061C, strain MRC1, hits give low values 1.03 | locus YDL101C, strain DUN1, hits give low values 0.993 | locus YDR150W, strain NUM1, hits give low values 0.991 | locus YEL061C, strain CIN8, hits give low values 0.999 | locus YGR078C, strain PAC10, hits give low values 0.998 | locus YGR229C, strain SMI1, hits give low values 1.01 | locus YHR030C, strain SLT2, hits give low values 1.02 | locus YHR087W, strain rtc3, hits give low values 0.988 | locus YJR043C, strain POL32, hits give low values 1.01 | locus YJR075W, strain HOC1, hits give low values 0.95 | locus YLR039C, strain RIC1, hits give low values 1.02 | locus YLR058C, strain SHM2 (second series), hits give low values 1.02 | locus YLR085C, strain ARP6, hits give low values 0.946 | locus YLR262C, strain YPT6, hits give low values 1.01 | locus YML094W, strain GIM5, hits give low values 0.993 | locus YMR219W, strain ESC1, hits give low values 0.984 | locus YMR263W, strain SAP30, hits give low values 1.01 | locus YNL128W, strain TEP1, hits give low values 1.03 | locus YNL153C, strain GIM3, hits give low values 1 | locus YNL298W, strain CLA4 (second series), hits give low values 0.996 | locus YNL322C, strain KRE1, hits give low values 1 | locus YNR030W, strain Alg12, hits give low values 0.989 | locus YPL055C, strain LGE1, hits give low values 0.994 | locus YPL241C, strain CIN2, hits give low values 1.01 | locus YPR135W, strain CTF4, hits give low values 0.974
